# BRCT PPI red: disrupts BRCA1 BRCT binding to phosphoprotein, red fluorophore readout. hit rate 0.03% among 75,000. Potency, µM (titrated, usually from 76.9 µM), usual class: inhibitors. AID 892. BRCT-phosphopeptide binding, red fluorescence polarization
#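 Fluorescence polarization: 100 nM His-tagged BRCA1 BRCT with 100 nM TAMRA-labelled phospho-BACH1 decapeptide, phosphate buffer pH 7.3 with 150 mM NaCl, DTT, 0.01% Tween 20; 12 min RT. Binding inhibition seen as FP decrease.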
# BRCT PPI green: blocks human BRCA1 BRCT binding to phosphopeptide, green readout | P38398 | BRCA1 BRCT-phosphopeptide binding, green fluorescence polarization | Potency, µM (doses to about 76.9 µM), usual class: inhibitors | hit rate 0.05% among 75,000
#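 Fluorescence polarization: His-tagged BRCT (~35 kDa BRCA1 C-terminus, 250 nM) bound to 100 nM fluorescein-labeled phosphorylated 10-aa BACH1 peptide, pH 7.3 phosphate buffer with DTT and Tween 20. Compounds incubated 12 min at room temperature; inhibition read as lowered polarization.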
# DNA Pol III inh: blocks replication by bacterial DNA polymerase III holoenzyme; reconstituted DNA polymerase III holoenzyme replication, biochemical; Potency, µM (series often up to 57.1 µM); hit rate 0.25% among 71,000; AID 603
#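 Reconstituted *E. coli* holoenzyme (0.35 nM Pol III, 1 nM beta, 154 nM SSB, 2 nM primase) was preincubated with compound for 15 min at RT. Synthesis on 1.4 nM ssM13Gori ran 35 min, then was stopped with PicoGreen/EDTA and read as dsDNA fluorescence.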
# YjeE inh: inhibitors of E. coli YjeE (TsaE). P0AF67. AID 605. hit rate 0.05% among 71,000. purified YjeE enzyme, qHTS inhibition assay. Potency, µM
#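 Purified YjeE (10 uM) with BODIPY Texas Red-labeled ADP probe (2 uM); compounds pin-transferred, 15 min at room temperature. Binding inhibition read as decreased fluorescence polarization; ADP titration as control.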
# Hsp90 Hop PPI: changes Hsp90-Hop TPR2A binding signal, up or down | AlphaScreen TPR2A-His6 binding biotin-Hsp90 C-terminal peptide | Potency, µM (doses to about 57 µM) | hit rate 0.44% among 71,000 | AID 595; active = well fitted curve in either direction with a large enough effect; inconclusive = small, poorly fitted or top-dose-only effect, or another doubt
# GBA activity: modulators of human glucocerebrosidase; AID 360; P04062; hit rate 1.1% among 48,000; purified enzyme, resorufin glucoside fluorescence (screen aimed at inhibitors), 20 min; Potency, µM; in the data active = potency below about 15 µM; inconclusive = mostly about 16 µM to 33 µM;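 also: the screen sought inhibitors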
#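 Normal human glucocerebrosidase (0.2 nM final) was assayed with resorufin β-D-glucopyranoside (30 uM final) in 50mM citric acid/KH2PO4, 10mM sodium taurocholate, 0.01% tween-20, pH 5.9. Compounds were titrated; fluorescence (Ex 548, Em 600) read after 20 min at RT.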
# Hsp90-TPR2A inh: confirmation and counter-screen of Hsp90 TPR2A co-chaperone interaction disrupters; shares compounds with Hsp90 Hop PPI; activity, negative = inhibition, % at 40 µM or 46 µM, hits read low; AID 632; hit rate 100% among 45; AlphaScreen TPR2A-His6 / biotin-Hsp90 peptide binding;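 active = compound lowering the Hsp90 and TPR2A binding signal, whether or not the linker counterscreen also flagged it as an artifact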
# A number is an active result; n = inactive; u = inconclusive; x = no result shown; + = active, no number; ! = not active in a repeat; [ ] = dose if it differs, or a comment. An excerpt weighted towards active compounds, which were near 1.2% of everything screened. Unless noted, calls follow the shape of the dose curve; as a rule, active = well fitted curve in the direction sought with a large enough effect; inconclusive = small, poorly fitted or top-dose-only effect, or another doubt; inactive = no such curve, though single readings can be large; an effect the other way counts as inactive or inconclusive.
SMILES,BRCT PPI red,BRCT PPI green,DNA Pol III inh,YjeE inh,Hsp90 Hop PPI,GBA activity,others
CCn1nc(-c2cccs2)nc2c(=O)n(C)c(=O)nc1-2,n,n,n,n,1.58µM,n,Hsp90-TPR2A inh=+
c1ccc2c(c1)-c1cccc3cccc-2c13,n,n,n,n,31.6µM,x,
Brc1ccc(Oc2ccc(Br)cc2Br)c(Br)c1,n,n,n,n,31.6µM,x,
CC1=NCCc2c1[nH]c1cc(O)ccc21,n,31.6µM!,n,n,n,x,
Cc1cccn2c(=O)c3c(nc12)N1CCC(Cc2ccccc2)CC1C1(C3)C(=O)N(C)C(=O)N(C)C1=O (configuration not stated),n,n,n,u,n,6.33,
COc1ccc2c3c([nH]c2c1)C(C)=NCC3,n,n,n,n,n,x,
COc1cccc(OC)c1C1=NCC(=O)Nc2c1oc1ccc(Br)cc21,n,n,n,n,n,x,
O=C(O)COc1ccccc1,n,n,n,n,n,x,
O=C(O)Cc1cccnc1C(=O)O,n,n,n,n,7.94µM,x,
C#CCN[C@@H](C)Cc1ccccc1,n,n,n,n,n,x,
C=CC(C)=O,n,n,n,n,n,x,
CN1C(=O)N(C)C(=O)C2(Cc3c(nc4ccccn4c3=O)N3CCc4ccccc4C32)C1=O (configuration not stated),n,n,n,n,n,n,
CC(C)[C@H]1C(=O)N2CCC[C@@H]2[C@]2(O)O[C@@](NC(=O)[C@H]3C=C4c5cccc6[nH]cc(c56)C[C@H]4N(C)C3)(C(C)C)C(=O)N12,x,x,n,n,n,x,
c1cc2cc(c1)C[n+]1ccc(c3ccccc31)NCc1ccc(cc1)CNc1cc[n+](c3ccccc13)C2,n,n,31.6µM,n,n,x,
N[C@@H](Cc1cc(O)c(O)cc1O)C(=O)O,u,u,0.398µM,n,7.94µM,x,
CN1C[C@@H](CNC(=O)OCc2ccccc2)C[C@H]2c3cccc4c3c(cn4C)C[C@@H]21,x,x,n,n,n,x,
CN(N=O)c1ccc(O)c(O)c1,6.31µM,10µM,0.398µM,n,3.16µM,x,
CCCCCCCCCCCCCC(=O)O[C@H]1[C@@H](C)[C@@]2(O)[C@@H](C=C(CO)C[C@]3(O)C(=O)C(C)=C[C@@H]23)C2C(C)(C)[C@]21OC(C)=O (some centres not stated),n,n,n,n,n,x,
C[C@]1(C(=O)O)[C@@H]2CC[C@@H](O2)[C@@]1(C)C(=O)O,n,n,n,n,n,x,
[O]=[Cr](=[O])([OH])[O][Cr](=[O])(=[O])[OH],n,n,5.01µM!,n,u,x,
CC(=O)[O-].CC(=O)[O-].O.O.[Cd+2],n,n,0.251µM,u,n,x,
Cn1nc(Cc2ccccc2)nc2c(=O)n(C)c(=O)nc1-2,x,x,x,x,x,x,Hsp90-TPR2A inh=+
CC[C@H](CO)NC(=O)[C@H]1C=C2c3cccc4[nH]cc(c34)C[C@H]2N(C)C1,x,x,n,n,n,x,
CN(C)[C@@H]1C(=O)C(C(N)=O)=C(O)[C@]2(O)C(=O)C3=C(O)c4c(O)cccc4[C@](C)(O)[C@H]3C[C@@H]12,u,u,3.16µM,n,n[11 µM],x,
COCCCn1c(N)c(C(=O)NCCC(C)C)c2nc3ccccc3nc21,n,n,n,n,25.1µM,n,
SMILES,BRCT PPI red,BRCT PPI green,DNA Pol III inh,YjeE inh,Hsp90 Hop PPI,GBA activity,others
O=C1CN=C(c2ccccc2)c2oc3ccc(Br)cc3c2N1,n,n,n,n,n,3.26,
N[C@]1(C(=O)O)CC[C@@H](C(=O)O)C1,x,x,n,n,n,x,
O=C1C[C@@H]2OCC=C3CN4CC[C@]56c7ccccc7N1[C@H]5[C@@H]2[C@H]3C[C@@H]46,x,x,n,n,n,x,
O=C(O)[C@@H]1[C@H](C(=O)O)[C@]2(Cl)C(Cl)=C(Cl)[C@@]1(Cl)C2(Cl)Cl,n[15.4 µM],n[15.4 µM],2µM,n,n[11 µM],x,
Cl.Cl.Cl.Cl.Cl.Cl.N.N.N.N.NNNNN.NNNNN.O.O.[Ru].[Ru].[Ru],n,n,u,79.4µM,u,x,
CN1C(=O)N(C)C(=O)C2(Cc3c(nc4ccccn4c3=O)N3CCC(Cc4ccccc4)CC32)C1=O (configuration not stated),n,n,n,n,n,13.3,
Oc1ccc2c3c1O[C@@H]1c4[nH]c5c(c4C[C@@]4(O)[C@@H](C2)N(CC2CC2)CC[C@]314)C[C@]1(O)[C@@H]2Cc3ccc(O)c4c3[C@@]1(CCN2CC1CC1)[C@H]5O4,n,n,n,n,u,x,
CC(=O)[C@@H]1CC[C@@H]2[C@H]3CC[C@H]4C[C@@H](O)CC[C@]4(C)[C@@H]3C(=O)C[C@]21C,x,x,n,n,n,x,
CC[n+]1c(-c2ccccc2)c2cc(N)ccc2c2ccc(N)cc21,u,u,2µM,79.4µM,n,x,
CCCC[N+]1(C)[C@@H]2CC(OC(=O)[C@@H](CO)c3ccccc3)C[C@H]1[C@H]1O[C@H]12 (some centres not stated),n,n,n,n,n,x,
CN1CCN(C(=O)COc2ccc3ccccc3c2Br)CC1,n,n,n,n,2.51µM,x,
CC1CCN2c3nc4ccccn4c(=O)c3CC3(C(=O)N(C)C(=O)N(C)C3=O)C2C1 (configuration not stated),n,n,n,n,n,n,
C[C@]12CC[C@H](O)C[C@@H]1CC[C@H]1[C@H]2CC[C@]2(C)[C@H](C(=O)CO)CC[C@@H]12,n,n,n,n,n,x,
COc1cc2c(cc1OC)-c1c(O)c(OC)cc3c1[C@@H](C2)N(C)CC3,x,x,n,n,u,x,
CC[C@H](CO)NC(=O)[C@@H]1C=C2c3cccc4[nH]cc(c34)C[C@@H]2N(C)C1,n,n,n,n,n,x,
O=C(O)c1ccccc1-c1c2cc(Br)c(=O)cc-2oc2[c]([Hg])c(O)c(Br)cc12,1.58µM,0.794µM,n,n,n,x,
N#CC(C#N)=Cc1cc(O)c(O)c(O)c1,n,n,n,n,7.94µM,x,
CCCCCn1c(N)c(C(=O)NCCN2CCOCC2)c2nc3ccccc3nc21,n,n,n,n,u,n,
C/C=C1\C[C@H](C)[C@](O)(CO)C(=O)OCC2=CCN3CC[C@@H](OC1=O)[C@@H]23,x,x,n,n,n,x,

# Assay outcomes from PubChem BioAssay.
